In PubChem BioAssay (NCI):
Compounds without any hit were thinned out: in the full panel of roughly 83,000, 20% have a hit.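 48-hour exposure, single concentration, 96-well plates; percent growth endpoint where 0 means no net growth. Active: below 10.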 Activity calls are given as the source filed them.

Key:
Experiment in all cases: NCI-60 one-dose screen, 48 h (100 = growth as untreated, 0 = no growth, -100 = all killed)
Details in all cases: 10 µM unless noted
DU-145 prostate = test system: DU-145 prostate
K-562 leukemia = test system: K-562 leukemia
MALME-3M melanoma = test system: MALME-3M melanoma
MDA-MB-231 breast = test system: MDA-MB-231 breast
RXF 393 renal = test system: RXF 393 renal
SF-295 CNS = test system: SF-295 CNS
UACC-257 melanoma = test system: UACC-257 melanoma
M14 melanoma = test system: M14 melanoma
HCT-15 colon = test system: HCT-15 colon
HT29 colon = test system: HT29 colon
SNB-75 CNS = test system: SNB-75 CNS
SNB-19 CNS = test system: SNB-19 CNS
U251 CNS = test system: U251 CNS
PC-3 prostate = test system: PC-3 prostate
SK-MEL-5 melanoma = test system: SK-MEL-5 melanoma
UACC-62 melanoma = test system: UACC-62 melanoma
LOX IMVI melanoma = test system: LOX IMVI melanoma
SK-MEL-28 melanoma = test system: SK-MEL-28 melanoma
SF-268 CNS = test system: SF-268 CNS
SF-539 CNS = test system: SF-539 CNS

Measured: growth

N=C(N)N=Nc1ccc(NN=C(N)N)cc1
inactive: DU-145 prostate 95.4% | K-562 leukemia 96.2% | MALME-3M melanoma 138% | MDA-MB-231 breast 86.2% | RXF 393 renal 81.6% | SF-295 CNS 101% | UACC-257 melanoma 94% | M14 melanoma 78.6% | HCT-15 colon 102% | HT29 colon 91.1% | SNB-75 CNS 76.4% | SNB-19 CNS 94.2% | U251 CNS 91.8% | PC-3 prostate 45.9% | SK-MEL-5 melanoma 94% | UACC-62 melanoma 90.8% | LOX IMVI melanoma 96.4% | SK-MEL-28 melanoma 103%

O=c1[nH]c(=S)[nH]c(O)c1/C=C1\C=Nc2ccccc21
inactive: DU-145 prostate 108% | K-562 leukemia 99.4% | MALME-3M melanoma 99.5% | MDA-MB-231 breast 64.5% | SF-268 CNS 70% | SF-295 CNS 43% | SF-539 CNS 94.2% | UACC-257 melanoma 80.5% | HCT-15 colon 56.2% | HT29 colon 58.6% | SNB-75 CNS 71.8% | U251 CNS 24% | PC-3 prostate 61.7% | SK-MEL-5 melanoma 75.8% | LOX IMVI melanoma 67% | SK-MEL-28 melanoma 96.8%

COC(=O)[C@H](Cc1cn(C)cn1)NC(=O)[C@H](CC(=O)OCc1ccccc1)NC(=O)Nc1cc(C(F)(F)F)cc(C(F)(F)F)c1
active: DU-145 prostate -94.5% [100 µM] | K-562 leukemia -60.2% [100 µM] | MALME-3M melanoma -94.4% [100 µM] | MDA-MB-231 breast -93% [100 µM] | RXF 393 renal -81.8% [100 µM] | SF-268 CNS -91.4% [100 µM] | SF-539 CNS -94.6% [100 µM] | UACC-257 melanoma -94.9% [100 µM] | M14 melanoma -93.6% [100 µM] | HCT-15 colon -82.2% [100 µM] | HT29 colon -85.2% [100 µM] | SNB-75 CNS -98.6% [100 µM] | SNB-19 CNS -93% [100 µM] | U251 CNS -96.5% [100 µM] | PC-3 prostate -94.1% [100 µM] | SK-MEL-5 melanoma -97.3% [100 µM] | UACC-62 melanoma -98.3% [100 µM] | LOX IMVI melanoma -85.3% [100 µM] | SK-MEL-28 melanoma -95.6% [100 µM]

CC(=O)Nc1ccc(CC#N)cc1Br
inactive: DU-145 prostate 107% | K-562 leukemia 111% | MALME-3M melanoma 101% | MDA-MB-231 breast 112% | SF-268 CNS 106% | SF-295 CNS 105% | SF-539 CNS 103% | UACC-257 melanoma 103% | M14 melanoma 105% | HCT-15 colon 105% | HT29 colon 104% | SNB-75 CNS 91% | SNB-19 CNS 103% | U251 CNS 104% | PC-3 prostate 95.6% | SK-MEL-5 melanoma 97.8% | UACC-62 melanoma 99.6% | LOX IMVI melanoma 106% | SK-MEL-28 melanoma 114%

CCCCS(=O)(=O)c1cc(Nc2ccc(O)c3c2C(=O)c2ccccc2C3=O)ccc1C
inactive: DU-145 prostate 42.1% | K-562 leukemia 67% | MDA-MB-231 breast 71.8% | RXF 393 renal 76.1% | SF-268 CNS 84.5% | SF-539 CNS 86.8% | UACC-257 melanoma 75.8% | M14 melanoma 21% | HCT-15 colon 66.8% | HT29 colon 51.5% | SNB-75 CNS 106% | SNB-19 CNS 66.7% | U251 CNS 80.7% | PC-3 prostate 80.7% | UACC-62 melanoma 32.8% | LOX IMVI melanoma 51.5% | SK-MEL-28 melanoma 71.5%
active: MALME-3M melanoma 2.26% | SK-MEL-5 melanoma -13.5%

COc1cc2cc3cc4cc(OC)c(OC)cc4c(C)[n+]3cc2cc1OC (tested in a mixture with another compound)
inactive: DU-145 prostate 79.3% | K-562 leukemia 58.1% | MALME-3M melanoma 86.2% | MDA-MB-231 breast 94.5% | SF-268 CNS 39.4% | SF-295 CNS 70.7% | SF-539 CNS 85% | UACC-257 melanoma 51.1% | M14 melanoma 78.4% | HCT-15 colon 91.8% | HT29 colon 79.2% | SNB-75 CNS 73.1% | SNB-19 CNS 96.2% | U251 CNS 76.9% | PC-3 prostate 67.8% | SK-MEL-5 melanoma 82.4% | UACC-62 melanoma 84.3% | LOX IMVI melanoma 84.4% | SK-MEL-28 melanoma 116%

C=C(C)C(C(=O)OCC)(C(=O)OCC)C(C)C
inactive: DU-145 prostate 120% | K-562 leukemia 116% | MALME-3M melanoma 110% | MDA-MB-231 breast 112% | RXF 393 renal 112% | SF-268 CNS 112% | SF-539 CNS 105% | UACC-257 melanoma 107% | M14 melanoma 110% | HCT-15 colon 102% | HT29 colon 116% | SNB-75 CNS 86.5% | SNB-19 CNS 99.9% | U251 CNS 102% | PC-3 prostate 108% | SK-MEL-5 melanoma 98.3% | UACC-62 melanoma 103% | LOX IMVI melanoma 102% | SK-MEL-28 melanoma 97%

O=C(c1ccccc1)c1ccccc1-c1ccccc1
inactive: DU-145 prostate 51.1% | K-562 leukemia 14.5% | MALME-3M melanoma 49.4% | MDA-MB-231 breast 42.1% | SF-268 CNS 45.4% | SF-295 CNS 17.1% | SF-539 CNS 20.4% | UACC-257 melanoma 55.4% | HCT-15 colon 17.8% | SNB-19 CNS 34.7% | U251 CNS 25.4% | PC-3 prostate 41.4% | SK-MEL-5 melanoma 25% | UACC-62 melanoma 34.5% | LOX IMVI melanoma 31.6% | SK-MEL-28 melanoma 50.1%
active: M14 melanoma 0.878% | HT29 colon -25.8% | SNB-75 CNS 3.14%
